Laboratory results as given in the supplement of paper PMC10811239.

Tested on: LEGO organoid PTCC (PTEN-/-; TP53-/-; CDKN2A-/-; CDKN2B-/-)
Assay: bioluminescence (viable cell) signal fold change after vs before treatment, normalised to DMSO (ratio); higher = more tumour cell growth / less inhibition
Conditions: 10 µM; treatment time 6 days
Method: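 Luc2-labelled iPSC-derived glioblastoma-like organoids (LEGOs, genotypes PT = PTEN-/-;TP53-/-, PTCC = plus CDKN2A/B-/-, PTN = plus NF1-/-) were treated with 10 uM drug for 6 days (applied every other day) at 37 C. Bioluminescence imaging was done before treatment and 2 days after the last dose. BLI signals were normalised to the DMSO control on the same day and then to the pre-treatment signal (N=3).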

SMILES | bioluminescence
CN1C(C(=O)Nc2ccccn2)=C(O)c2ccccc2S1(=O)=O [Piroxicam] | 1.65
CS(=O)(=O)O.Cc1ccc(NC(=O)c2ccc(CN3CCN(C)CC3)cc2)cc1Nc1nccc(-c2cccnc2)n1 [Imatinib Mesylate] | 1.35
COc1cccc2c1C(=O)c1c(O)c3c(c(O)c1C2=O)C[C@@](O)(C(=O)CO)C[C@@H]3O[C@H]1C[C@H](N)[C@@H](O)[C@H](C)O1.Cl [Epirubicin hydrochloride] | 0
CCN1CCN(C(=O)N[C@@H](C(=O)N[C@@H]2C(=O)N3[C@@H]2SC(C)(C)[C@@H]3C(=O)[O-])c2ccccc2)C(=O)C1=O.[Na+] [Piperacillin sodium salt] | 1.11
CC[C@@H]1/C=C(\C)C[C@H](C)C[C@H](OC)[C@H]2O[C@@](O)(C(=O)C(=O)N3CCCC[C@H]3C(=O)O[C@H](/C(C)=C/[C@@H]3CC[C@H](Cl)[C@H](OC)C3)[C@H](C)[C@@H](O)CC1=O)[C@H](C)C[C@@H]2OC [Pimecrolimus] | 0.535
CC(=O)Oc1ccccc1C(=O)O [Aspirin] | 0.785
CC1=C(/C=C/C(C)=C/C=C/C(C)=C/C(=O)O)C(C)(C)CCC1 [Tretinoin] | 0.531
CO[C@H]1C[C@@H]2CC[C@@H](C)[C@@](O)(O2)C(=O)C(=O)N2CCCC[C@H]2C(=O)O[C@H]([C@H](C)C[C@@H]2CC[C@@H](OC(=O)C(C)(CO)CO)[C@H](OC)C2)CC(=O)[C@H](C)/C=C(\C)[C@@H](O)[C@@H](OC)C(=O)[C@H](C)C[C@H](C)/C=C/C=C/C=C/1C [Temsirolimus] | 0.978
CCc1cc(/C(C)=N/OCc2ccc(C3CCCCC3)c(C(F)(F)F)c2)ccc1CN1CC(C(=O)O)C1 [Siponimod] | 2.91
Cl.O.O=C1Cc2cc(CCN3CCN(c4nsc5ccccc45)CC3)c(Cl)cc2N1 [Ziprasidone hydrochloride monohydrate] | 1.05
CC(C)(C)c1cc(C(C)(C)C)c(NC(=O)c2c[nH]c3ccccc3c2=O)cc1O [Ivacaftor] | 0.191
Nc1nc(NC2CC2)c2ncn([C@H]3C=C[C@@H](CO)C3)c2n1 [Abacavir] | 1.46
Nc1cccc2c1CN(C1CCC(=O)NC1=O)C2=O (stereo not drawn) [Lenalidomide] | 4.82
Cl.CN(C)CC\C=C1\c2ccccc2CCc2ccccc12 [Amitriptyline hydrochloride] | 0.794
COc1ccccc1Oc1c(NS(=O)(=O)c2ccc(C(C)(C)C)cc2)nc(-c2ncccn2)nc1OCCO [Bosentan] | 1.68
Nc1[nH]c(=O)ncc1F [Fluorocytosine] | 1.01
C[C@H](Cn1cnc2c(N)ncnc21)OCP(=O)(O)O [Tenofovir] | 3.69
C[C@@H]1O[C@@H]1P(=O)(O)O.NC(CO)(CO)CO [Fosfomycin Tromethamine] | 1.69
C[N+](C)(C)CCO.[Cl-] [Choline chloride] | 0.614

SMILES | bioluminescence
Nc1ncnc2c1ncn2[C@@H]1O[C@H](CO)[C@@H](O)[C@H]1OP(=O)(O)O [Adenosine-2'-monophosphate] | 1.96
CC1=NN(c2ccccc2)C(=O)C1 [Edaravone] | 0.508
O=C([O-])CCCc1ccccc1.[Na+] [Sodium Phenylbutyrate] | 0.911
C[C@H]1C[C@@H]2[C@H]([C@@H](O)C[C@@]3(C)[C@H]2CC[C@]3(O)C(=O)CO)[C@@]2(C)C=CC(=O)C=C12 [Methylprednisolone] | 0.882
CCC1=C[C@@H]2CN(C1)Cc1c([nH]c3ccccc13)[C@@](C(=O)OC)(c1cc3c(cc1OC)N(C)[C@H]1[C@@](O)(C(=O)OC)[C@H](OC(C)=O)[C@]4(CC)C=CCN5CC[C@]31[C@@H]54)C2.O=C(O)[C@H](O)[C@@H](O)C(=O)O.O=C(O)[C@H](O)[C@@H](O)C(=O)O [Vinorelbine Tartrate] | 1.06
COc1cc2ncnc(Nc3ccc(F)c(Cl)c3)c2cc1OCCCN1CCOCC1 [Gefitinib] | 1.22
CS(=O)(=O)OCCCCOS(C)(=O)=O [Busulfan] | 1.3
O=C1NC(=O)C(c2ccccc2)(c2ccccc2)N1 [Phenytoin] | 0.982
CCCN(CCc1cccs1)[C@H]1CCc2c(O)cccc2C1 [Rotigotine] | 2.02
Cc1cccc(C)c1OCC(=O)N[C@@H](Cc1ccccc1)[C@@H](O)C[C@H](Cc1ccccc1)NC(=O)[C@H](C(C)C)N1CCCNC1=O [Lopinavir] | 0.969
CC(C)Oc1ccc(-c2nc(-c3cccc4c3CC[C@@H]4NCCO)no2)cc1C#N [Ozanimod] | 0.828
O=C1Nc2ccc(Cl)cc2[C@@](C#CC2CC2)(C(F)(F)F)O1 [Efavirenz] | 1.96
Cl.OC[C@H]1NC[C@H](O)[C@@H](O)[C@H]1O [Migalastat hydrochloride] | 0.51
CCCN(CCC)CCc1cccc2c1CC(=O)N2.Cl [Ropinirole hydrochloride] | 1.02
CN1CC(=O)N2[C@H](c3ccc4c(c3)OCO4)c3[nH]c4ccccc4c3C[C@@H]2C1=O [Tadalafil] | 1.47
CCC1=CC2CN(C1)Cc1c([nH]c3ccccc13)[C@](C(=O)OC)(c1cc3c(cc1OC)N(C)[C@H]1[C@@](O)(C(=O)OC)[C@H](OC(C)=O)[C@]4(CC)C=CCN5CC[C@]31[C@@H]54)C2.O=C(O)[C@H](O)[C@@H](O)C(=O)O.O=C(O)[C@H](O)[C@@H](O)C(=O)O (stereo partly drawn) [Vinorelbine ditartrate] | 0.445
CCOC(=O)c1ccc(C#Cc2ccc3c(c2)C(C)(C)CCS3)nc1 [Tazarotene] | 1.42
CN(C)CCc1c[nH]c2ccc(CS(=O)(=O)N3CCCC3)cc12.O=C(O)CC(O)C(=O)O [Almotriptan Malate] | 0.868
CC(C)c1c(C(=O)Nc2ccccc2)c(-c2ccccc2)c(-c2ccc(F)cc2)n1CC[C@@H](O)C[C@@H](O)CC(=O)[O-].CC(C)c1c(C(=O)Nc2ccccc2)c(-c2ccccc2)c(-c2ccc(F)cc2)n1CC[C@@H](O)C[C@@H](O)CC(=O)[O-].[Ca+2] [Atorvastatin Calcium] | 0.222
